From PubChem BioAssay (NCI)
The panel holds about 83,000 compounds, 20% with a hit somewhere; the sample as a whole holds those more often.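 For each line, cells grew in 96-well plates with the test compound present at a single concentration for 48 hours.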 Unmarked numbers belong to inactive results. Calls of active or inactive are those of the source. How the source made its calls: active means growth percent below 10; inactive means the rest.

These compounds were tested on HL-60(TB) leukemia (assay: NCI-60 one-dose screen, 48 h (100 = growth as untreated, 0 = no growth, -100 = all killed)). Settings: 10 µM unless noted.
Work on `COc1ccc(C(=O)Nc2cccc(-c3cc(=O)c4c(OC)c(OC)c(OC)cc4o3)c2)cc1` yielded a growth of 44.8%. Compound `Cc1nn(-c2cc(=O)[nH]c3ccccc23)c(N)c1C#N` has a growth of 102%. Compound `C/C(=N\O)C(=O)NCCCCCC(=O)Nc1ccccc1` has a growth of 93.2%. In the case of `CC1=CC(C)(C)NC(=S)N1c1ccc(S(=O)(=O)O)c2cccc(S(=O)(=O)O)c12`, the growth is reported as 106%. For `c1ccc2cc(Cn3cc[n+](Cc4ccc5ccccc5c4)c3)ccc2c1`, the growth was -33.6% (active). With `O=C(/C=C\c1cc(Br)ccc1O)/C=C/c1cc(Br)ccc1O` the growth was -3.03% (active). For `O=C(N(c1ccccc1)c1ccccc1)n1cc(I)c2nc(Cl)nc(Cl)c21`, the growth was 22.9%. In the case of `COc1ccc(C(c2cc(OC)c(OC)c(OC)c2)n2ccnc2)cc1O` (centres undefined), the growth is reported as -35.9% (active). For `Cc1cc2cn3c4cccnc4[nH]c(=O)c3c2cc1C`, the growth was -32.6% (active). Work on `Cc1ccc(Cl)cc1N1C(=O)CC(Sc2ccccc2N)C1=O` (centres undefined) yielded a growth of 110%. Work on `Clc1nc(Nc2ccccc2)nc(Nc2ccccc2)n1` yielded a growth of 65.6%. Work on `CCCCCCCCN(CCCCCCCC)CCCCCCNc1cc(OC)cc2cccnc12` yielded a growth of 83.6%. In the case of `COc1cc2ncnc(Nc3ccc(S(=O)(=O)Nc4cc(C)on4)cc3)c2cc1OCCCN1CCN(c2ccc([N+](=O)[O-])cc2)CC1`, the growth is reported as 118%. With `Cc1nc2ccccc2c(/C=C/c2ccccc2)c1C(=O)/C=C/c1ccc(C(F)(F)F)cc1` the growth was -26.9% (active). For `CCCc1cc2c(=O)c(C(=O)OC)c[nH]c2cc1N(CC)CC`, the growth was 91.6%. In the case of `COc1ccc(-c2n[nH]nc2-c2cc(OC)c3c(c2)OCO3)cc1`, the growth is reported as -38.2% (active). `NC1=C(/C(N)=N/O)C(c2ccccc2)c2ccc3ccccc3c2O1` (centres undefined) was tested, and the growth was -19% (active). Compound `O=C(Nc1ncc(Cc2cccc(C(F)(F)F)c2)s1)C1COc2ccccc2O1` (centres undefined) has a growth of 98.5%. In the case of `CC(O)COc1ccc(-c2ccccc2)cc1` (centres undefined), the growth is reported as 102%. `C=CCn1c(SCC(=O)Nc2ccc(C(=O)/C=C/c3ccc(Cl)cc3)cc2)nnc1-c1ccc(Br)cc1` showed a growth of 76.2%. In the case of `CCCCc1ccc(NC(=O)N(CCCl)N=O)cc1`, the growth is reported as 98.8%. In the case of `O=C(CCc1nnc2sc(OCc3ccccc3)nn12)c1nc2ccc([N+](=O)[O-])cc2[nH]1`, the growth is reported as 97.9%. In the case of `C/C=C1/CN(CCCCC)CC[C@H]1C(=O)c1cc2ccccc2[nH]1`, the growth is reported as 90.6%. Work on `c1ccc2c(-c3nc(N4CCOCC4)c4c5c(sc4n3)CCCCCC5)cccc2c1` yielded a growth of 114%. `OCCNc1nc(Nc2ccc(C3=NN(c4cc(Cl)cc(Cl)c4)C(c4ccc(C(F)(F)F)cc4)C3)cc2)nc(N2CCOCC2)n1` (centres undefined) showed a growth of 101%. For `COc1cc(NC(=O)c2cc(O)c(C/C=C(\C)CCC=C(C)C)c(O)c2)cc2c1O[C@]1(C)CC[C@@H](O)C(C)(C)[C@H]1C2`, the growth was -7.34% (active). Compound `Nc1nc2ccccc2c2c(=O)c3ccc(Cl)cc3sc12` has a growth of 92.1%. `CCCCn1c2cc(OCc3cn(-c4ccc(Cl)cc4)nn3)ccc2c2ccnc(C)c21` was tested, and the growth was -46.5% (active). In the case of `COc1ccc2c(N)ncc(C#Cc3cc(C(=O)Nc4ccc(CN5CCN(C)CC5)c(C(F)(F)F)c4)cnc3C)c2c1`, the growth is reported as 43.9%. `COc1ccc(-c2nnc(-c3c(-c4ccccc4)nc4ncccn34)o2)cc1OC` showed a growth of 85.5%. `CNC(=O)c1cc(Oc2cccc3nc(NC(=O)Nc4cc(C(F)(F)F)ccc4Cl)ccc23)ccn1` was tested, and the growth was 103%. For `Fc1cccc(-c2ccc3c(c2)C2(CCNCC2)CN3)c1`, the growth was 108%. With `COc1ccc2c(c1)C/C(=C\c1cc(-c3ccc4c(c3)OCO4)n[nH]1)C2=O` the growth was 88.3%. For `O=S(=O)(Nc1cccc(Cl)c1)c1ccc(-c2cnc(C3CC3)o2)cc1`, the growth was 2.04% (active). `O=[N+]([O-])c1ccc(N/N=C/C2CCCCCC2)c([N+](=O)[O-])c1` showed a growth of 97.1%. In the case of `CCc1ccc(/C(C#N)=C/C=C/c2ccccc2)cc1`, the growth is reported as -1.39% (active). `CCN(CC)CCOc1ccc2c(c1O)C(=O)c1ccccc1C2=O` showed a growth of 71.4%. For `O=C1NC(=O)C(c2ccc(Cl)cc2Cl)N1` (centres undefined), the growth was 107%. Compound `O=C1NC(SCc2ccc(F)cc2)=N/C1=C/c1cccc(OCc2ccc(Cl)cc2)c1` has a growth of 61.5%.
